Assay [1] has as its system Zika virus NS2B-NS3 protease (linked construct). In words: Primary screen NINDS Rhodamine qHTS for Zika virus inhibitors (AID 1347160). Note: % is set by controls: 0 for no effect and ±100 for the full control effect; nearly all actives have a fitted effect of over 55% in size. The gist of the method: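 Kinetic fluorescence (Ex 480 nm, Em 540 nm) over 15 min with 1.5 microM Rhodamine110 peptide and 25 nM linked protease.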
On the technique in general: In qHTS, concentration-response curves come from the screen itself.

The target of assay [2] is Calcium and integrin-binding protein 1 (Homo sapiens) (UniProt Q99828). As to the kind of experiment: Primary qHTS for Identification of Calcium Integrin Binding Protein 1 (CIB1) Competitor (AID 1508620).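 Note: GST tagged CIB1 binding a fluorescein labelled alphaIIb integrin peptide tracer; top concentration of the series differs between compounds; % is set by controls: 0 for no effect and ±100 for the full control effect.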 In outline:
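Fluorescence polarization competition: GST-tagged CIB1 (1 uM final) preincubated with compound 15 min at room temperature, then FITC-labelled alphaIIb peptide (100 nM final) added. After 15 min at room temperature, polarization read at Ex 480/Em 540.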

Assay [3] addresses Glutathione peroxidase 1 (Homo sapiens) (UniProt P07203). As to the kind of experiment: Primary qHTS Assay for Inhibitors of Recombinant Selenoprotein Glutathione Peroxidase 1 (GPX1) (AID 1845191). Note: nearly all actives have a fitted effect of over 65% in size. In outline: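 GR-coupled assay: compounds preincubated 30 min at room temperature with GPX1, then reaction started with CHP; final 10 nM GPX1, 1 mM GSH, 0.5 mM CHP, 0.5 mM NADPH, 100 nM GR, 0.01% BSA, pH 7.5 Tris buffer. NADPH fluorescence (340/450 nm) read at 0 and 15 min.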

Assay [4] has as its target Luciferin 4-monooxygenase (Photinus pyralis) (UniProt P08659). In words: Primary firefly luciferase (FLuc) qHTS assay for identification of artifact compounds. (AID 1845220).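 Note: plate controls were DMSO vehicle for no effect and no enzyme for full effect; nearly all actives have a fitted effect of over 60% in size.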 Conditions: outcome: dose series up to 54.1 µM unless noted. The gist of the method:
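Titrated compounds were incubated 15 min at RT, protected from light, with luciferin and ATP at 10 uM; reaction started with 10 nM FLuc, luminescence imaged at 5 min, and concentration-response fitted by Hill equation.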

Assay [5] can be described thus: Primary fluorescence-based thiol-reactive (MSTI) qHTS assay for identification of artifact compounds. (AID 1845221).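 Note: thiol-reactive compounds lower the probe fluorescence signal; nearly all actives have a fitted effect of over 65% in size.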 The gist of the method: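 Thiol-reactive compounds detected by quenching of 4 uM MSTI fluorescence (525/598 nm) after 1 h room-temperature dark incubation in PBS pH 7.4, 2% DMSO. qHTS titration; percent inhibition Hill-fitted against Acetyl-MSTI/MSTI controls.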

Assay [6] deals with Nanoluciferase (engineered Oplophorus gracilirostris luciferase). In words: Primary Nanoluciferase (NLuc) qHTS assay for identification of artifact compounds. (AID 1845222).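 Note: NLuc secreted into diluted conditioned medium of S16 cells; 0% = DMSO and -100% = no enzyme.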 The gist of the method: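 qHTS format, against NLuc in S16 cell-conditioned medium. Nano-Glo substrate 1:100 was added after 15 min at room temperature. Luminescence was taken after a further 5 min.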
In the next assay the test system is HaCat. In words: Cytotoxic Profiling of Annotated Libraries Using Quantitative High-Throughput Screening (AID 1296008). For max response: % is set by controls: 0 for no effect and ±100 for the full control effect. Note: nearly all actives have a fitted effect of over 60% in size. Note: potency is the fitted concentration of half-maximal effect. To be noted: Five cell lines viability, CellTiter-Glo ATP luminescence, 48-72 h; max response: hits give low values. In outline:
(§1)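 Cells exposed to compounds for 48 or 72 hr at 37 degrees Celsius. Viability read as ATP-coupled luminescence with CellTiter-Glo after 10 min at room temperature.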
(Cellular ATP, detected with luciferase, serves as a proxy for viable cell number.)

Another assay concerns NIH3T3. Described as above. Conditions: Five cell lines viability, CellTiter-Glo ATP luminescence, 48-72 h; max response: hits give low values. In outline:
as §1

The next assay relates to CASKI. As to the kind of experiment: Primary qHTS to identify gynecologic anti-cancer compounds using libraries of approved drugs and bioactive compounds (AID 1345084). Note: nearly all actives have a fitted effect of over 55% in size. Note: potency is the fitted concentration of half-maximal effect. Conditions: Gynecologic cancer cell panel viability, ATPlite luminescence, 48 h; series mostly up to 57.5 µM. In outline: (§2)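 Five-point cytotoxicity, 48 h drug exposure at 37 C, 5% CO2, on cells seeded 16 h beforehand. ATP content read by ATPlite luminescence.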

The test system of another assay is JEG-3. The assay is described as above. Conditions: Gynecologic cancer cell panel viability, ATPlite luminescence, 48 h; series mostly up to 57.5 µM. The gist of the method:
as §2

For assay [7], the target named is Phospholipid hydroperoxide glutathione peroxidase GPX4 (Homo sapiens) (UniProt P36969). In words: Primary qHTS Assay for Inhibitors of Recombinant Selenoprotein Glutathione Peroxidase 4 (GPX4) (AID 1845192). Note: nearly all actives have a fitted effect of over 65% in size. In outline:
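GR-coupled assay: recombinant GPX4 preincubated 30 min with compound at room temperature; final 200 nM GPX4, 1 mM GSH, 0.5 mM cumene hydroperoxide, 0.5 mM NADPH, 100 nM GR, 0.01% BSA, pH 7.5 Tris. NADPH fluorescence (340/450 nm) read at 0 and 15 min.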

Assay [8] in a line: Primary redox qHTS assay for identification of artifact compounds. (AID 1845223).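 Note: 0% = DMSO and 100% = reference compound.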 The gist of the method: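 Amplex Red (25 uM) and HRP (250 mU/mL) in HBSS, with compounds for 15 min, then 250 uM DTT for 30 min, room temperature, dark. Fluorescence 525/598 nm read; normalized to DMSO and 10 uM DA3003; Hill fit.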
The subject of the next assay is CAOV3. In words: Primary qHTS to identify gynecologic anti-cancer compounds using libraries of approved drugs and bioactive compounds (AID 1345084). Note: nearly all actives have a fitted effect of over 55% in size. Note: potency is the fitted concentration of half-maximal effect. Conditions: Gynecologic cancer cell panel viability, ATPlite luminescence, 48 h; series mostly up to 57.5 µM. The gist of the method: as §2
For a further assay, the system named is OV90. The assay is described as above. Conditions: Gynecologic cancer cell panel viability, ATPlite luminescence, 48 h; series mostly up to 57.5 µM. In outline:
as §2

The subject of another assay is PA-1. The description is as above. Conditions: Gynecologic cancer cell panel viability, ATPlite luminescence, 48 h; series mostly up to 57.5 µM. In outline: as §2
A further assay concerns Tov112D. The assay is described as above. To be noted: Gynecologic cancer cell panel viability, ATPlite luminescence, 48 h; series mostly up to 57.5 µM. The gist of the method:
as §2

The subject of a further assay is C33A. Described as above. Conditions: Gynecologic cancer cell panel viability, ATPlite luminescence, 48 h; series mostly up to 57.5 µM. The gist of the method: as §2
For the next assay, the system named is Es-2. The assay is described as above. Conditions: Gynecologic cancer cell panel viability, ATPlite luminescence, 48 h; series mostly up to 57.5 µM. The gist of the method: as §2
Another assay deals with Hek293T. The description is as above. To be noted: Gynecologic cancer cell panel viability, ATPlite luminescence, 48 h, control line for the selectivity index; series mostly up to 57.5 µM. The gist of the method: as §2
The next assay concerns Tov-21-G. The description is as above. Conditions: Gynecologic cancer cell panel viability, ATPlite luminescence, 48 h; series mostly up to 57.5 µM. The gist of the method:
as §2

SMILES strings stand for the structures. Values without a mark were called inactive. Results filed as inconclusive are left out. The source made the active and inactive calls. Calls come from the whole dose curve; as a rule, active = well fitted curve in the direction sought with a large enough effect; inconclusive = small, poorly fitted or top-dose-only effect, or another doubt; inactive = no such curve, though single readings can be large; an effect the other way counts as inactive or inconclusive.

For 7 molecules, Potency, outcome and max response results are on record in PubChem BioAssay (NCATS).

Phospholipid hydroperoxide glutathione peroxidase GPX4 (Homo sapiens), sequence (P36969 whole entry, looked up): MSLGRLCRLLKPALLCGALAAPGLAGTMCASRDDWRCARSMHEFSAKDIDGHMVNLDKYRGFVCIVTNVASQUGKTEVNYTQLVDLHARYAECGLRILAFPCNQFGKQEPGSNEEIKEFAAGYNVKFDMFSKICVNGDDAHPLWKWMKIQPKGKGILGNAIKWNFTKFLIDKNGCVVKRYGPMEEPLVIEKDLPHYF
Glutathione peroxidase 1 (Homo sapiens), sequence (P07203 whole entry, looked up): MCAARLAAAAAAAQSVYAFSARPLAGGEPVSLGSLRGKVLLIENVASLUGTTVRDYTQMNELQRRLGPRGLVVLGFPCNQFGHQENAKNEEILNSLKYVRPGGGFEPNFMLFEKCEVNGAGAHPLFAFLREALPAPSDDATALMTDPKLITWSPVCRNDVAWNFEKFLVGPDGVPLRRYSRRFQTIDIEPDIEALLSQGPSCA
Calcium and integrin-binding protein 1 (Homo sapiens), sequence (Q99828 whole entry, looked up): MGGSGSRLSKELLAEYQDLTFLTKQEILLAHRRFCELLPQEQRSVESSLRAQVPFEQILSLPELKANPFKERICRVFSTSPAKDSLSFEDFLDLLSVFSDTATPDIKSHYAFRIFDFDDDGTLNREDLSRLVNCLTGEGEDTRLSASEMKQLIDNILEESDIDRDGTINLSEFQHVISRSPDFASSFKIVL

On to `C=C(CO)[C@@]12O[C@@H]1[C@@]1(C)C(=CC2=O)CC[C@@H](O)[C@@H]1C`, for which the Potency entry (in assay [1]; in assay [2]; in assay [3]; in assay [5]; in assay [6]; in the assay with CASKI) was “inactive” throughout. Moreover, the Potency entry with JEG-3 is “inactive”. The call (in [4]; in the assay with HaCat) was inactive. In addition, in the assay with NIH3T3, the Potency is 7.31 µM (active).

In the case of `C[C@]12CC[C@H](OC3OC(CO)C(O)C(O)C3OC3OC(CO)C(O)C(O)C3O)C[C@@H]1CC[C@@H]1C2CC[C@]2(C)[C@@H](C3=CC(=O)OC3)CC[C@]12O` (stereo partly specified), the Potency entry in [1], in assay [2], in [3], in [7], in assay [5] and in assay [6] was “inactive” throughout. The Potency result (in [8]; in the assay with CAOV3; with CASKI; in the assay on JEG-3; in the assay with OV90; with PA-1) was “inactive” throughout. The molecule was called inactive (in assay [4]; in the assay on NIH3T3). The max response with HaCat was -2.72%. The Potency in the assay with Tov112D is 7.08 µM (active).

For the molecule `NNC(=O)c1nn(Cc2ccc(Cl)cc2Cl)c2ccccc12`, the Potency result (in assay [2]; in [3]; in [7]; in [5]; in assay [6]; in the assay with C33A) was “inactive” each time. For the same molecule, the Potency result in the assay on CASKI, in the assay with Es-2, in the assay on Hek293T, with JEG-3, with OV90 and with Tov112D was “inactive” each time. For the same molecule, the result in assay [4] was inactive. Moreover, the max response is 3.64% in the assay on HaCat and -5.07% with NIH3T3.

`N#Cc1ccccc1-c1cc(-c2ccccn2)cn(-c2ccccc2)c1=O`: the Potency result (in assay [2]; in [3]; in assay [5]; in the assay on C33A; in the assay on CAOV3; in the assay with CASKI) was “inactive” each time. For the same molecule, the Potency entry with Es-2, in the assay with Hek293T, in the assay with JEG-3, in the assay with OV90, with PA-1 and in the assay on Tov-21-G was “inactive” each time. Moreover, the Potency result in the assay on Tov112D was “inactive”. Besides, in assay [4], the outcome was inactive. For the same molecule, the results for the max response in the assay with HaCat and in the assay with NIH3T3 were 1.04% and -0.815%, respectively.

Consider `CC1=CC2/C=C(\C)CCC(O)C(O)/C=C/C(=O)C23C(=O)NC(CC(C)C)C3C1C` (stereo unspecified), for which the Potency result (in [2]; in [7]; in assay [5]; in [8]; in the assay with Tov-21-G) was “inactive” throughout. For the same molecule, in assay [4], the call was inactive. Besides, the Potency with NIH3T3 is 7.96 µM (active); in the assay on Es-2 it was 10 µM (active); in the assay on Hek293T it was 7.94 µM (active); in the assay with PA-1 it was 12.6 µM (active); in the assay on Tov112D, 10 µM (active).

Take `C[C@H]1CN(Cc2ccc(CC(=O)N3CCC(Nc4cccc(F)c4)CC3)cc2)CCN1`: the Potency result in assay [1], in assay [2], in assay [3], in [7], in [5] and in assay [6] was “inactive” in each case. Further, the Potency result (in [8]; in the assay on C33A; in the assay on CAOV3; with CASKI; with Es-2; with Hek293T) was “inactive” each time. The Potency entry in the assay with JEG-3, in the assay on OV90, with PA-1, with Tov-21-G and in the assay on Tov112D was “inactive” throughout. Moreover, the outcome in assay [4] was inactive. Further, the Potency in the assay with NIH3T3 was 20.6 µM (active).

For `C/C=C(/C)C(=O)O[C@H]1[C@@H]2[C@H](C)C(=O)O[C@@H]2C[C@@H](C)[C@@H]2C=CC(=O)[C@]21C`, the Potency result (in [1]; in assay [2]; in assay [7]; in assay [6]; in assay [8]; in the assay on JEG-3) was “inactive” throughout. Also, the Potency entry in the assay with Tov-21-G is “inactive”. In addition, the result in [4] was inactive. Also, the max response in the assay with HaCat is -11.7%.
